Measurements: PubChem BioAssay AID493216 (National Center for Advancing Translational Sciences (NCATS), 2011)
The source made the active and inactive calls. Calls come from the whole dose curve.

The compounds below were run against Polyunsaturated fatty acid lipoxygenase ALOX12 (Homo sapiens) (UniProt P18054) (assay: Inhibitors of 12-hLO (12-human lipoxygenase): Cuvette-Based Hit Assay for Validation of Followup Compounds). Conditions: purified 12-hLO, cuvette absorbance 234 nm.
Method: The enzyme activity of 12-hLO was determined by a direct measurement of product formation by monitoring the absorbance at 234 nm in a 2 mL cuvette. IC50 values of inhibitors were obtained by measuring the enzymatic rate at a variety of concentrations (Carroll et al, Segraves et al). This assay was used to validate actives or inconclusive putative inhibitors identified in the primary screen (see related BioAssay AIDs). Assay Provider: Holman, T.R., University of California, Santa Cruz Screening Center PI: Austin, Christopher P. Screening Center: NIH Chemical Genomics Center
For control experiments, 2 mL of substrate buffer (10 uM arachidonic acid / 25 mM HEPES / 0.01% (v/v) Triton X-100, pH 8.0) was aliquoted in a cuvette with a magnetic stir bar. After equilibrium was ensured, an aliquot of inhibitor solvent was added (DMSO), and equilibrium was once again assured. The reaction was started by adding enzyme to the cuvette and the reaction was followed until completed. The inhibition experiments were performed as above, except the actual inhibitory compound was added instead of vehicle. To achieve an IC50, typically 5 concentrations of the inhibitor were studied. If the inhibitor concentration was constant, then five different reaction volumes were used. Step \ Parameter \ Value \ Description 1; UV-Vis; 234 nm; Equilibration 2; Reagent; 2 mL; Substrate buffer 3; UV-Vis; 234 nm; Equilibration 4; Reagent; varies; Compound 5; UV-Vis; 234 nm; Equilibration 6; Reagent; 50-200 nM; Enzyme 12-hLO 7; UV-Vis; 234 nm; Enzymatic reaction Step \ Notes 1; Blank cuvette to air. 2; 10 uM AA, 25 mM HEPES, 0.01% Triton X-100, pH 8. 3; No change in absorbance ensured. 4; Compound vehicle or compound in various concentrations depending on potency. 5; No change in absorbance ensured. 6; Enzyme concentration to achieve reaction rate between 0.02 and 0.04 AU/s. 7; Enzymatic reaction visualized until completion.

Chain of Polyunsaturated fatty acid lipoxygenase ALOX12 (Homo sapiens) (P18054 whole entry, looked up): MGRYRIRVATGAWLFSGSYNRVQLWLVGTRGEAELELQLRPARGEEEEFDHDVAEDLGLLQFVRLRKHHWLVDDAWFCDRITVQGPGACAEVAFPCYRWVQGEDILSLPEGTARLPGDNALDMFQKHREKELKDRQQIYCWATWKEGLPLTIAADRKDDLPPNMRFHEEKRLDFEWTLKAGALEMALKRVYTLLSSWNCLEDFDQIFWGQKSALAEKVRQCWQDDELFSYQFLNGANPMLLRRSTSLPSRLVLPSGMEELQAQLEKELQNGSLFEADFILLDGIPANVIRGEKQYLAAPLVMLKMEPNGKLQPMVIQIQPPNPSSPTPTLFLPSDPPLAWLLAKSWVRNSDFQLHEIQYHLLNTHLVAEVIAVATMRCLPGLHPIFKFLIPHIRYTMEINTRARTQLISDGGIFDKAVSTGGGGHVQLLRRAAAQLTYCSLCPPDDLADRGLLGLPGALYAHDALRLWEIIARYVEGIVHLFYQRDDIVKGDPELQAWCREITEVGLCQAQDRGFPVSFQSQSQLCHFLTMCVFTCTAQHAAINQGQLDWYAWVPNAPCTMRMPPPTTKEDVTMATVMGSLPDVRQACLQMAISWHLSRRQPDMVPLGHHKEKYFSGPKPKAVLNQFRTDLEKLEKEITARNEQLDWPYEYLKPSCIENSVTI

Potency, active:
COc1ccc(Cc2nc(C(=O)Nc3ccc(OC)cc3)cs2)cc1 35.8 µM
Oc1ccc(-c2nc(-c3ccc(O)c(O)c3)cs2)cc1 0.7 µM
Oc1ccccc1-c1cc(-c2ccc3c(c2)OCCO3)n[nH]1 31.3 µM
COc1ccc(C(Nc2ccccn2)c2c(NC(=O)c3ccco3)sc(C)c2C)cc1 (stereo not given) 23.2 µM
CSCCC(NC(=O)c1ccc(Cl)cc1)C(=O)OCC(=O)Nc1ccc(C#N)cc1 (stereo not given) 18.3 µM
COc1ccc(-c2[nH]ncc2-c2ccc(Cl)cc2)c(O)c1 28.6 µM
O=C(CSc1n[nH]c(-c2ccccc2)n1)c1ccc(O)c(O)c1 24.2 µM
COc1ccc(-c2n[nH]c(C(F)(F)F)c2-c2cc3ccccc3o2)c(O)c1 21 µM
COc1cc(CNc2ccc(N3CCCC3)cc2)ccc1OCc1ccccc1 25 µM
O=C(Nc1nnc(-c2ccccn2)o1)c1ccc(Br)cc1 3.26 µM
Cc1[nH]nc(-c2ccc(O)cc2O)c1Oc1ccccc1 27 µM
CC(Oc1ccc(Cl)cc1Cl)C(=O)NC1=NN(c2ccccc2)C(=O)C1 (stereo not given) 15.5 µM
CCCOC(=O)c1ccc(Oc2cn[nH]c2-c2ccc(OC)cc2O)cc1 26.8 µM
Cc1ccc(NC(=O)Nc2cccs2)c(Cl)c1 22.4 µM
Cc1ccc(S(=O)(=O)Nc2nc(C)c(NC(=O)Nc3ccc(Cl)cc3Cl)s2)cc1 2.35 µM
CC1=NN(c2ccc(Cl)cc2)C(=O)C1C(c1cccc(O)c1)c1c(C)[nH]n(-c2ccc(Cl)cc2)c1=O (stereo not given) 7.55 µM
Cc1ccc(C(=O)Nc2nnc(-c3ccco3)o2)cc1 6.52 µM
Oc1ccccc1-c1cc(-c2ccccc2Cl)[nH]n1 16 µM
CCc1cc(-c2[nH]ncc2-c2ccc3c(c2)OCO3)c(O)cc1O 22.2 µM
COc1ccc(-c2n[nH]c(C)c2-c2ccc(Cl)cc2)c(O)c1 19.4 µM
CCc1cc(-c2n[nH]c(C)c2Oc2ccc(C(C)C)cc2)c(O)cc1O 20.2 µM
Oc1ccc(C2=Nn3c(nnc3-c3ccco3)SC2)cc1O 33.3 µM
Cc1ccc(C(=O)/C=C/c2c[nH]c3ccccc23)cc1 34.6 µM
O=S(=O)(Nc1ccc(O)c(Sc2nc3ccccc3s2)c1)c1ccc(Cl)cc1 8.77 µM
Cc1nc(N)sc1-c1csc(N(C)c2ccc(O)cc2)n1 15.6 µM
O=C(Nc1nnc(-c2ccc(Cl)cc2)o1)c1ccccc1Br 18.3 µM
O=C(/C=C/c1ccc(O)c(O)c1)c1ccc(S(=O)(=O)N2CCCCCC2)cc1 27.2 µM
O=C(Nc1nnc(C2=COCCO2)o1)c1ccc(Cl)cc1 7.14 µM
CSc1ccc(S(=O)(=O)Nc2ccc(S(=O)(=O)Nc3ccc(C)cc3)cc2)cc1 21.1 µM
Cc1cc(Cl)cc(Cl)c1OCC(=O)NCc1ccco1 20.4 µM
CCc1ccc(S(=O)(=O)/N=C2/C=C(Sc3ncn[nH]3)C(=O)c3ccccc32)cc1 23.2 µM
CN(C)c1nccc(N(Cc2ccccc2)Cc2ccccc2)c1C#N 15.7 µM
CCOC(=O)Cc1cc(=O)n(-c2nc3ccccc3s2)[nH]1 22.4 µM
CCCOC(=O)c1ccc(Oc2c(-c3ccc(O)cc3O)n[nH]c2C)cc1 16.7 µM
Oc1ccccc1-c1cc(-c2cccc(F)c2)n[nH]1 18.9 µM
Cc1oc2c(O)c(O)ccc2c(=O)c1-c1cnn(-c2ccccc2)c1 15.5 µM
Cc1cc(C)c2cc(CN(Cc3nnnn3C3CCCCC3)CC3CCCO3)c(=O)[nH]c2c1 (stereo not given) 26.9 µM
Oc1ccc(-c2csc(-c3ccccc3)n2)cc1O 0.94 µM
c1ccc(-c2nc(NCc3cccnc3)c3oc4ccccc4c3n2)cc1 14 µM
Cc1[nH]nc(-c2ccc(O)cc2O)c1-c1ccc(Cl)cc1 19 µM
